Experimental data from PubChem BioAssay AID1159580 (chemical genetic matrix, 2015).
About 2,000 (36%) of roughly 5,500 compounds were called active. Another 18% or so got no clear call; they are omitted. No stated cut-off is given here; in the data, active means normalized growth mostly below about 0.91 (no sharp cut-off); inconclusive means no clear call, values can overlap the other calls; inactive means mostly above about 0.92. The list shows a part of the results.

Test: chemical genetic growth profiling, strain panel (AID 1159580);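 further: tested at 20 µM; growth read once vehicle control cultures reached saturation at 30 °C; 1 = growth at the plate median or of vehicle wells; lower values mean less growth of the strain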
Conditions: growth OD
[1] = S. cerevisiae deletion strains, locus YAL013W, strain DEP1, hits give low values
[2] = S. cerevisiae deletion strains, locus YGR078C, strain PAC10, hits give low values
[3] = S. cerevisiae deletion strains, locus YNL153C, strain GIM3, hits give low values
[4] = S. cerevisiae deletion strains, locus YPL241C, strain CIN2, hits give low values

Measured: normalized growth

C=CCn1c(=O)c2c(nc(-c3ccc(S(=O)(=O)O)cc3)n2C)n(C)c1=O
inactive: [1] 0.982 | S. cerevisiae deletion strains, locus YAL040C, strain CLN3, hits give low values 0.965 | S. cerevisiae deletion strains, locus YCL061C, strain MRC1 (second series), hits give low values 0.985 | S. cerevisiae deletion strains, locus YDR363W, strain ESC2, hits give low values 1.07 | S. cerevisiae deletion strains, locus YER002W, strain NOP16, hits give low values 1.01 | [2] 0.997 | [3] 1.01 | S. cerevisiae deletion strains, locus YNL175C, strain NOP13, hits give low values 1 | S. cerevisiae deletion strains, locus YNL197C, strain WHI3, hits give low values 0.987 | S. cerevisiae deletion strains, locus YNL224C, strain SQS1, hits give low values 0.99 | S. cerevisiae deletion strains, locus YOR083W, strain WHI5 (second series), hits give low values 1.03 | [4] 0.979

CCOP(=S)(OCC)Oc1cc(C)nc(C(C)C)n1
inactive: [1] 0.978 | S. cerevisiae deletion strains, locus YBR021W, strain FUR4, hits give low values 1.03 | S. cerevisiae deletion strains, locus YBR229C, strain ROT2, hits give low values 0.955 | S. cerevisiae deletion strains, locus YCL029C, strain bik1, hits give low values 0.985 | S. cerevisiae deletion strains, locus YDL035C, strain GPR1, hits give low values 0.946 | S. cerevisiae deletion strains, locus YDL074C, strain BRE1, hits give low values 0.901 | S. cerevisiae deletion strains, locus YDL101C, strain DUN1, hits give low values 0.96 | S. cerevisiae deletion strains, locus YDL134C, strain PPH21, hits give low values 0.995 | S. cerevisiae deletion strains, locus YDL185W, strain tfp1, hits give low values 0.972 | S. cerevisiae deletion strains, locus YDL192W, strain arf1, hits give low values 0.985 | S. cerevisiae deletion strains, locus YDR101C, strain arx1, hits give low values 1 | S. cerevisiae deletion strains, locus YDR150W, strain NUM1, hits give low values 0.984 | S. cerevisiae deletion strains, locus YDR162C, strain NBP2, hits give low values 0.976 | S. cerevisiae deletion strains, locus YDR318W, strain mcm21, hits give low values 0.98 | S. cerevisiae deletion strains, locus YDR388W, hits give low values 0.991 | S. cerevisiae deletion strains, locus YDR502C, strain sam2, hits give low values 0.994 | S. cerevisiae deletion strains, locus YEL061C, strain CIN8, hits give low values 0.989 | S. cerevisiae deletion strains, locus YER110C, hits give low values 0.981 | S. cerevisiae deletion strains, locus YER155C, strain BEM2, hits give low values 0.996 | S. cerevisiae deletion strains, locus YER167W, strain BCK2, hits give low values 0.99 | S. cerevisiae deletion strains, locus YGL078C, strain dbp3, hits give low values 0.995 | S. cerevisiae deletion strains, locus YGL086W, strain mad1, hits give low values 0.989 | S. cerevisiae deletion strains, locus YGL248W, strain PDE1, hits give low values 0.961 | [2] 0.976 | S. cerevisiae deletion strains, locus YGR135W, strain pre9, hits give low values 0.995 | S. cerevisiae deletion strains, locus YGR229C, strain SMI1, hits give low values 0.991 | S. cerevisiae deletion strains, locus YGR252W, strain gcn5, hits give low values 0.998 | S. cerevisiae deletion strains, locus YHR030C, strain SLT2, hits give low values 0.988 | S. cerevisiae deletion strains, locus YHR079C, strain IRE1 (second series), hits give low values 0.994 | S. cerevisiae deletion strains, locus YHR094C, strain hxt1, hits give low values 0.996 | S. cerevisiae deletion strains, locus YHR129C, strain ARP1, hits give low values 0.977 | S. cerevisiae deletion strains, locus YHR200W, strain rpn10, hits give low values 0.993 | S. cerevisiae deletion strains, locus YIL066C, strain RNR3, hits give low values 0.979 | S. cerevisiae deletion strains, locus YIL073C, strain SPO22, hits give low values 1.01 | S. cerevisiae deletion strains, locus YIL125W, strain kgd1, hits give low values 0.993 | S. cerevisiae deletion strains, locus YIR030C, strain dcg1, hits give low values 0.995 | S. cerevisiae deletion strains, locus YJL095W, strain BCK1, hits give low values 0.973 | S. cerevisiae deletion strains, locus YJL134W, strain LCB3, hits give low values 0.982 | S. cerevisiae deletion strains, locus YJL168C, strain set2, hits give low values 0.987 | S. cerevisiae deletion strains, locus YJL187C, strain SWE1 (second series), hits give low values 0.978 | S. cerevisiae deletion strains, locus YJR043C, strain POL32, hits give low values 0.991 | S. cerevisiae deletion strains, locus YJR075W, strain HOC1, hits give low values 0.977 | S. cerevisiae deletion strains, locus YKL009W, strain mrt4, hits give low values 0.949 | S. cerevisiae deletion strains, locus YKL068W, hits give low values 0.993 | S. cerevisiae deletion strains, locus YKL085W, strain MDH1 (second series), hits give low values 0.988 | S. cerevisiae deletion strains, locus YKL085W, strain MDH1, hits give low values 0.988 | S. cerevisiae deletion strains, locus YKL190W, strain CNB1, hits give low values 0.993 | S. cerevisiae deletion strains, locus YKR001C, strain vps1, hits give low values 0.999 | S. cerevisiae deletion strains, locus YLR039C, strain RIC1, hits give low values 0.966 | S. cerevisiae deletion strains, locus YLR058C, strain SHM2, hits give low values 0.971 | S. cerevisiae deletion strains, locus YLR102C, strain apc9, hits give low values 0.987 | S. cerevisiae deletion strains, locus YLR262C, strain YPT6, hits give low values 0.946 | S. cerevisiae deletion strains, locus YLR268W, strain sec22, hits give low values 0.993 | S. cerevisiae deletion strains, locus YLR330W, strain CHS5, hits give low values 0.989 | S. cerevisiae deletion strains, locus YLR342W, strain FKS1 (second series), hits give low values 0.975 | S. cerevisiae deletion strains, locus YLR371W, strain rom2, hits give low values 0.995 | S. cerevisiae deletion strains, locus YLR418C, strain cdc73, hits give low values 0.959 | S. cerevisiae deletion strains, locus YML016C, strain PPZ1, hits give low values 0.993 | S. cerevisiae deletion strains, locus YML032C, strain rad52, hits give low values 0.989 | S. cerevisiae deletion strains, locus YML124C, strain tub3, hits give low values 0.998 | S. cerevisiae deletion strains, locus YMR078C, strain ctf18, hits give low values 0.991 | S. cerevisiae deletion strains, locus YMR223W, strain ubp8, hits give low values 0.988 | S. cerevisiae deletion strains, locus YMR263W, strain SAP30, hits give low values 0.98 | S. cerevisiae deletion strains, locus YMR307W, strain GAS1, hits give low values 0.976 | S. cerevisiae deletion strains, locus YNL067W, strain RPL9B, hits give low values 0.972 | S. cerevisiae deletion strains, locus YNL128W, strain TEP1, hits give low values 0.957 | [3] 0.984 | S. cerevisiae deletion strains, locus YNL233W, strain BNI4, hits give low values 0.984 | S. cerevisiae deletion strains, locus YNL250W, strain rad50, hits give low values 0.984 | S. cerevisiae deletion strains, locus YNL271C, strain bni1, hits give low values 0.992 | S. cerevisiae deletion strains, locus YNL298W, strain CLA4, hits give low values 0.995 | S. cerevisiae deletion strains, locus YNL307C, strain MCK1, hits give low values 0.998 | S. cerevisiae deletion strains, locus YNL322C, strain KRE1, hits give low values 0.978 | S. cerevisiae deletion strains, locus YNR052C, strain pop2, hits give low values 0.99 | S. cerevisiae deletion strains, locus YOL006C, strain TOP1, hits give low values 0.967 | S. cerevisiae deletion strains, locus YOL012C, strain htz1 0.881 | S. cerevisiae deletion strains, locus YOL147C, strain pex11, hits give low values 0.998 | S. cerevisiae deletion strains, locus YOR061W, strain CKA2, hits give low values 0.967 | S. cerevisiae deletion strains, locus YOR069W, strain VPS5, hits give low values 0.989 | S. cerevisiae deletion strains, locus YOR136W, strain idh2, hits give low values 0.986 | S. cerevisiae deletion strains, locus YOR144C, strain elg1, hits give low values 0.995 | S. cerevisiae deletion strains, locus YOR184W, strain ser1, hits give low values 0.987 | S. cerevisiae deletion strains, locus YOR316C, strain cot1, hits give low values 0.975 | S. cerevisiae deletion strains, locus YPL055C, strain LGE1, hits give low values 0.956 | [4] 0.989 | S. cerevisiae deletion strains, locus YPR119W, strain clb2, hits give low values 0.997 | S. cerevisiae deletion strains, locus YPR141C, strain kar3, hits give low values 0.984 | S. cerevisiae deletion strains, locus YPR163C, strain tif3, hits give low values 1 | S. cerevisiae deletion strains, locus YPR167C, strain met16, hits give low values 0.987 | S. cerevisiae deletion strains, strain wtn01, hits give low values 1 | S. cerevisiae strains, strain wild type, hits give low values 0.987
